Laboratory results from PubChem BioAssay (NCATS).
Results filed as inconclusive are left out. A call without a number means that no potency is given here. The source made the active and inactive calls. The call rests on the fitted dose curve; in most records, active means well fitted inhibition curve with a large enough effect; inconclusive means small, poorly fitted or top-dose-only effect; inactive means flat fitted curve, though single readings scatter.
Potency means the concentration at half of the fitted maximal effect.

These compounds were tested on CP297 (assay: qHTS profiling for inhibitors of Plasmodium falciparum proliferation (AID 504749; further: nearly all actives have a fitted effect of over 60% in size)). Details: P. falciparum in erythrocytes, SYBR Green DNA, 72 h; series mostly up to 28.7 µM.
Method in brief: (§1)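 P. falciparum-infected erythrocytes (0.3% parasitemia, 2.5% hematocrit final) were exposed to compounds for 72 h at 37 C in 5% CO2, then lysed with SYBR Green buffer overnight at room temperature; parasite DNA fluorescence was normalized to artemisinin and DMSO controls.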
With Cc1nc2n(c(=O)c1CCN1CCC(c3noc4cc(F)ccc34)CC1)CCCC2 the Potency was “inactive”. With C=C(c1ccc(C(=O)O)cc1)c1cc2c(cc1C)C(C)(C)CCC2(C)C the Potency was “inactive”. With Cc1c(C(=O)NN2CCCCC2)nn(-c2ccc(Cl)cc2Cl)c1-c1ccc(Cl)cc1 the Potency was 19 µM (active). With Cc1cccc(C)c1OCC(=O)N[C@@H](Cc1ccccc1)[C@@H](O)C[C@H](Cc1ccccc1)NC(=O)[C@H](C(C)C)N1CCCNC1=O the Potency was 4.26 µM (active). NNc1nncc2ccccc12 was tested, and the Potency was “inactive”. In the case of CC(C)c1ccc2oc3nc(N)c(C(=O)O)cc3c(=O)c2c1, the Potency is reported as “inactive”. With COc1ccc(C2(C#N)CCC(C(=O)O)CC2)cc1OC1CCCC1 (stereo unspecified) the Potency was “inactive”. With CN1CCC(=C2c3ccccc3CCc3sccc32)CC1 the Potency was “inactive”. Clc1ccc(C(Cn2ccnc2)OCc2ccsc2Cl)c(Cl)c1 (stereo unspecified) was tested, and the Potency was 3.79 µM (active). For CNC[C@@H](O)[C@@H](O)[C@H](O)[C@H](O)CO, the Potency was “inactive”. In the case of Cc1cc(C2CCCCC2)n(O)c(=O)c1, the Potency is reported as 7.21 µM (active). With CCCCCCCCCCCCCCCCCCCCCCO the Potency was “inactive”. O=C(NCCO[N+](=O)[O-])c1cccnc1 was tested, and the Potency was “inactive”. O=C1CCc2ccc(OCCCCN3CCN(c4cccc(Cl)c4Cl)CC3)cc2N1 was tested, and the Potency was “inactive”. With COc1ccc2cc([C@H](C)C(=O)O)ccc2c1 the Potency was “inactive”. With CC[C@]1(O)C[C@H]2CN(CCc3c([nH]c4ccccc34)[C@@](C(=O)OC)(c3cc4c(cc3OC)N(C=O)[C@H]3[C@@](O)(C(=O)OC)[C@H](OC(C)=O)[C@]5(CC)C=CCN6CC[C@]43[C@@H]65)C2)C1 the Potency was 3.01 µM (active).

What follows are compounds tested on CP305 in the same assay as above. Details: P. falciparum in erythrocytes, SYBR Green DNA, 72 h; series mostly up to 28.7 µM.
Method in brief: as §1
In the case of CCN(CCO)CCCC(C)Nc1ccnc2cc(Cl)ccc12 (stereo unspecified), the Potency is reported as “inactive”. For Cc1nc2n(c(=O)c1CCN1CCC(c3noc4cc(F)ccc34)CC1)CCCC2, the Potency was “inactive”. In the case of C=C(c1ccc(C(=O)O)cc1)c1cc2c(cc1C)C(C)(C)CCC2(C)C, the Potency is reported as “inactive”. With Cc1cccc(C)c1OCC(=O)N[C@@H](Cc1ccccc1)[C@@H](O)C[C@H](Cc1ccccc1)NC(=O)[C@H](C(C)C)N1CCCNC1=O the Potency was 13.5 µM (active). For CC(C)c1ccc2oc3nc(N)c(C(=O)O)cc3c(=O)c2c1, the Potency was “inactive”. With CCCCC(CC)COC(=O)C(C#N)=C(c1ccccc1)c1ccccc1 (stereo unspecified) the Potency was “inactive”. Cc1nc(Nc2ncc(C(=O)Nc3c(C)cccc3Cl)s2)cc(N2CCN(CCO)CC2)n1 was tested, and the Potency was “inactive”. O=C(OC1C[C@H]2CC[C@@H](C1)[N+]21CCCC1)C(O)(c1ccccc1)c1ccccc1 (stereo partly specified) was tested, and the Potency was 4.26 µM (active). In the case of COc1ccc(C2(C#N)CCC(C(=O)O)CC2)cc1OC1CCCC1 (stereo unspecified), the Potency is reported as “inactive”. In the case of COCCCOc1ccnc(CS(=O)c2nc3ccccc3[nH]2)c1C (stereo unspecified), the Potency is reported as “inactive”. For Cc1cc(=O)oc2cc(O)ccc12, the Potency was “inactive”. In the case of Clc1ccc(C(Cn2ccnc2)OCc2ccsc2Cl)c(Cl)c1 (stereo unspecified), the Potency is reported as 12 µM (active). For N=C(N)c1ccc2cc(OC(=O)c3ccc(N=C(N)N)cc3)ccc2c1, the Potency was 4.78 µM (active). For CNC[C@@H](O)[C@@H](O)[C@H](O)[C@H](O)CO, the Potency was “inactive”. For Cc1cc(C2CCCCC2)n(O)c(=O)c1, the Potency was 5.73 µM (active). CCCCCCCCCCCCCCCCCCCCCCO was tested, and the Potency was “inactive”. With O=C(NCCO[N+](=O)[O-])c1cccnc1 the Potency was “inactive”. With CN(c1nccc(=O)[nH]1)C1CCN(c2nc3ccccc3n2Cc2ccc(F)cc2)CC1 the Potency was “inactive”. For O=C1CCc2ccc(OCCCCN3CCN(c4cccc(Cl)c4Cl)CC3)cc2N1, the Potency was “inactive”. COc1ccc2cc([C@H](C)C(=O)O)ccc2c1 was tested, and the Potency was “inactive”. With Cc1cc(=O)c2c(O)c3c(O)cc(=O)c4c3c3c(cc(O)c1c23)C(C)(C)C=4O the Potency was 3.38 µM (active).

Each compound was assayed on CP315 in the same assay as above. Details: P. falciparum in erythrocytes, SYBR Green DNA, 72 h; series mostly up to 28.7 µM.
Method in brief: as §1
In the case of CCN(CCO)CCCC(C)Nc1ccnc2cc(Cl)ccc12 (stereo unspecified), the Potency is reported as “inactive”. For Cc1nc2n(c(=O)c1CCN1CCC(c3noc4cc(F)ccc34)CC1)CCCC2, the Potency was “inactive”. In the case of C=C(c1ccc(C(=O)O)cc1)c1cc2c(cc1C)C(C)(C)CCC2(C)C, the Potency is reported as “inactive”. For Cc1cccc(C)c1OCC(=O)N[C@@H](Cc1ccccc1)[C@@H](O)C[C@H](Cc1ccccc1)NC(=O)[C@H](C(C)C)N1CCCNC1=O, the Potency was 6.75 µM (active). NNc1nncc2ccccc12 was tested, and the Potency was “inactive”. With CC(C)c1ccc2oc3nc(N)c(C(=O)O)cc3c(=O)c2c1 the Potency was “inactive”. With CCCCC(CC)COC(=O)C(C#N)=C(c1ccccc1)c1ccccc1 (stereo unspecified) the Potency was “inactive”. Cc1nc(Nc2ncc(C(=O)Nc3c(C)cccc3Cl)s2)cc(N2CCN(CCO)CC2)n1 was tested, and the Potency was “inactive”. In the case of COc1ccc(C2(C#N)CCC(C(=O)O)CC2)cc1OC1CCCC1 (stereo unspecified), the Potency is reported as “inactive”. For CN1CCC(=C2c3ccccc3CCc3sccc32)CC1, the Potency was “inactive”. COCCCOc1ccnc(CS(=O)c2nc3ccccc3[nH]2)c1C (stereo unspecified) was tested, and the Potency was “inactive”. With Cc1cc(=O)oc2cc(O)ccc12 the Potency was “inactive”. Clc1ccc(C(Cn2ccnc2)OCc2ccsc2Cl)c(Cl)c1 (stereo unspecified) was tested, and the Potency was 15.1 µM (active). CNC[C@@H](O)[C@@H](O)[C@H](O)[C@H](O)CO was tested, and the Potency was “inactive”. For Cc1cc(C2CCCCC2)n(O)c(=O)c1, the Potency was 2.28 µM (active). With CCCCCCCCCCCCCCCCCCCCCCO the Potency was “inactive”. O=C(NCCO[N+](=O)[O-])c1cccnc1 was tested, and the Potency was “inactive”. With O=C1CCc2ccc(OCCCCN3CCN(c4cccc(Cl)c4Cl)CC3)cc2N1 the Potency was “inactive”. With COc1ccc2cc([C@H](C)C(=O)O)ccc2c1 the Potency was “inactive”.
